Test results: the supplement of paper PMC8728848
Shown is part of a subset that was picked to be rich in the strongest signals.

Legend:
Experiment in all cases: glycan array binding signal (z-score within array); higher = stronger binding
Conditions in all cases: glycan notation: IUPAC condensed, linker removed
Fuc(a1-2)Gal = target: Fuc(a1-2)Gal
Outline: (§1)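 Negative Z-scores can be read as non-binding. The Z-score is calculated within each array and then averaged across arrays of one protein sequence at different concentrations or buffers and across linkers. Arrays, 3228 in all, were curated from the Consortium for Functional Glycomics database and kept only where the protein sequence was available.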

[1] = target: Fuc(a1-2)Gal(b1-3)GalNAc(b1-3)Gal(b1-4)Glc
Outline: as §1

[2] = target: Fuc(a1-2)[GalNAc(a1-3)]Gal
Outline: as §1

Gal(a1-2)Gal = target: Gal(a1-2)Gal
Outline: as §1

[3] = target: Gal(b1-4)GlcNAc(b1-3)Gal(b1-4)GlcNAc
Outline: as §1

[4] = target: Gal(b1-4)GlcNAc(b1-3)Gal(b1-4)[Fuc(a1-3)]GlcNAc(b1-3)Gal(b1-4)[Fuc(a1-3)]GlcNAc
Outline: as §1

[5] = target: Gal(b1-4)GlcNAc(b1-6)[Gal(b1-3)]GlcNAc
Outline: as §1

Gal6S(b1-4)Glc6S = target: Gal6S(b1-4)Glc6S
Outline: as §1

Glc(a1-4)Glc = target: Glc(a1-4)Glc
Outline: as §1

Kdn(a2-3)Gal(b1-3)GlcNAc = target: Kdn(a2-3)Gal(b1-3)GlcNAc
Outline: as §1

[6] = target: Man(a1-2)Man(a1-2)Man(a1-3)[Man(a1-2)Man(a1-3)[Man(a1-2)Man(a1-6)]Man(a1-6)]Man(b1-4)GlcNAc(b1-4)GlcNAc
Outline: as §1

[7] = target: Man(a1-2)Man(a1-2)Man(a1-6)[Man(a1-3)]Man
Outline: as §1

[8] = target: Man(a1-2)Man(a1-3)[Man(a1-2)Man(a1-6)]Man
Outline: as §1

[9] = target: Man(a1-2)Man(a1-3)[Man(a1-3)[Man(a1-6)]Man(a1-6)]Man(b1-4)GlcNAc(b1-4)GlcNAc
Outline: as §1

Neu5Ac(a2-3)Gal = target: Neu5Ac(a2-3)Gal
Outline: as §1

[10] = target: Neu5Ac(a2-3)Gal(b1-3)GlcNAc6S
Outline: as §1

[11] = target: Neu5Ac(a2-3)Gal(b1-3)[Neu5Ac(a2-3)Gal(b1-4)]GlcNAc
Outline: as §1

[12] = target: Neu5Ac(a2-3)Gal(b1-4)GlcNAc(b1-3)Gal(b1-4)GlcNAc
Outline: as §1

[13] = target: Neu5Ac(a2-3)Gal(b1-4)[Fuc(a1-3)]GlcNAc(b1-3)Gal(b1-4)[Fuc(a1-3)]GlcNAc(b1-3)Gal(b1-4)[Fuc(a1-3)]GlcNAc
Outline: as §1

[14] = target: Neu5Ac(a2-3)Gal(b1-4)[Fuc(a1-3)]GlcNAc6S
Outline: as §1

[15] = target: Neu5Ac(a2-6)Gal(b1-4)GlcNAc(b1-2)Man(a1-3)[Neu5Ac(a2-6)Gal(b1-4)GlcNAc(b1-2)Man(a1-6)]Man(b1-4)GlcNAc(b1-4)GlcNAc
Outline: as §1

[16] = target: Neu5Gc(a2-3)Gal(b1-3)GlcNAc
Outline: as §1

B1: CVNH0 (Neurospora crassa), Q7S6U4 (protein)
chain: GSHIGPYMSFHVTAEDARIEVRDNRTILFARLRREDGEWNDASYELDQIIGNNDGHFQWGGQNFTETAEDIRFHPKEGAAEQPILRARLRDCNGEFHDRDVNLTEIVENVNGEFQAKF
Question: How did the “glycan array binding signal (z-score)” value (Fuc(a1-2)Gal) turn out when B1 was run?
Answer: The value was -0.372.

Question: And the “glycan array binding signal (z-score)” value [1]?
Answer: The value was 3.75.

Question: What about the “glycan array binding signal (z-score)” value [2] of the same binder?
Answer: Its value is -0.436.

Question: And the “glycan array binding signal (z-score)” value (Gal(a1-2)Gal)?
Answer: Its value is -0.423.

Question: And the “glycan array binding signal (z-score)” value [3]?
Answer: The value was -0.427.

Question: And the “glycan array binding signal (z-score)” value [4]?
Answer: The value was -0.186.

Question: What about the “glycan array binding signal (z-score)” value [5] of the same binder?
Answer: The value was -0.381.

Question: And the “glycan array binding signal (z-score)” value (Gal6S(b1-4)Glc6S)?
Answer: Its value is -0.362.

Question: What about the “glycan array binding signal (z-score)” value (Glc(a1-4)Glc) of the same binder?
Answer: The value was -0.391.

Question: And the “glycan array binding signal (z-score)” value (Kdn(a2-3)Gal(b1-3)GlcNAc)?
Answer: The value was -0.44.

Question: What about the “glycan array binding signal (z-score)” value [6] of the same binder?
Answer: Its value is 3.89.

Question: And the “glycan array binding signal (z-score)” value [7]?
Answer: The value was 3.68.

Question: And the “glycan array binding signal (z-score)” value [8]?
Answer: The value was 4.06.

Question: And the “glycan array binding signal (z-score)” value [9]?
Answer: The value was -0.376.

Question: And the “glycan array binding signal (z-score)” value (Neu5Ac(a2-3)Gal)?
Answer: Its value is -0.431.

Question: What about the “glycan array binding signal (z-score)” value [10] of the same binder?
Answer: Its value is 0.204.

Question: And the “glycan array binding signal (z-score)” value [11]?
Answer: The value was -0.411.

Question: And the “glycan array binding signal (z-score)” value [12]?
Answer: The value was -0.351.

Question: And the “glycan array binding signal (z-score)” value [13]?
Answer: The value was -0.226.

Question: And the “glycan array binding signal (z-score)” value [14]?
Answer: Its value is -0.433.

Question: And the “glycan array binding signal (z-score)” value [15]?
Answer: Its value is -0.408.

Question: What about the “glycan array binding signal (z-score)” value [16] of the same binder?
Answer: The value was -0.433.
